Hits are enriched below; roughly 11% of the tested compounds scored in any of these assays.
ALDH1A1 inh – qHTS Assay for Inhibitors of Aldehyde Dehydrogenase 1 (ALDH1A1) | Aldehyde dehydrogenase 1A1 (Homo sapiens), P00352 | AID 1030, 2008 | Potency, µM (top dose mostly 75.3 µM), for the others: at the top dose activity, negative = inhibition, most hits filed as inhibitors | hit rate 7.3% among 220,000 | Purified ALDH1A1, NADH fluorescence, propionaldehyde substrate; active = well fitted inhibition curve with a large enough effect, not every such curve was filed as active; inconclusive = small, poorly fitted or top-dose-only effect, or another doubt; inactive = no such curve, though single readings can be large or run the other way;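 note: potency is the fitted concentration of half-maximal effect; plate controls were no enzyme wells and a reference inhibitor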
IMPase cell inh – qHTS Assay for Identifying the Cell-Membrane Permeable IMPase Inhibitors; Inositol monophosphatase 1 (Rattus norvegicus), P97697; CHO-M1 cells, IP1 accumulation, HTRF TR-FRET ratio; inhibition (IP1 accumulation), % at 46.1 µM; 120,000 tested, under 10 active; AID 901, 2007; active = well fitted curve in the direction sought with a large enough effect in the signal ratio, not every such curve was filed as active; inconclusive = small, poorly fitted or top-dose-only effect, or a change in a side signal; inactive = no such curve, though single readings can be large or run the other way; the % refers to the signal ratio;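 note: cells stimulated with carbachol in lithium chloride buffer; plate controls were DMSO basal wells for no effect and reference inhibitor wells for full effect; higher means more IMPase inhibition seen as more IP1 and lower FRET ratio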
Target sequence (P97697 whole entry, looked up): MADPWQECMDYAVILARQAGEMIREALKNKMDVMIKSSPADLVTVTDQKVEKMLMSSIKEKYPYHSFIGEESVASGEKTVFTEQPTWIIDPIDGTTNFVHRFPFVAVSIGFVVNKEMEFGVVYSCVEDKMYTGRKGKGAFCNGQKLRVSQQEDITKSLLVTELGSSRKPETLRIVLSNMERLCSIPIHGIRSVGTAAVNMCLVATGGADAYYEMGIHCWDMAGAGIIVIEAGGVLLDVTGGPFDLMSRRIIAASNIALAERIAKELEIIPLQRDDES
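The IP-One HTRF competitive assay in carbachol-stimulated CHO-M1 cells quantifies cellular IP1. Compounds spanned up to 46 uM final, and activity is expressed as AC50 from concentration-response fits of the ratio and donor data.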
NPSR antag – qHTS Assay for Antagonists of the Neuropeptide S Receptor: cAMP Signal Transduction; hit rate 1% among 220,000; Q6W5P4; CHO-NPSR cells, cAMP TR-FRET, antagonist mode; Potency, µM (titrated, usually from 38.3 µM), for the others: top-dose activity change, negative = inhibition, most hits filed as inhibitors; AID 1461, 2008; note: potency is the fitted concentration of half-maximal effect; nearly all actives have a fitted effect of over 50% in size
PNC assembly inh – High Content Assay for Compounds that inhibit the Assembly of the Perinucleolar Compartment. hit rate 3.1% among 140,000. activity change (PNC), negative = inhibition, % at 10 µM. AID 2417, 2010. PC3M PTB-GFP, PNC prevalence imaging, 16 h; hits give low values;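 active = readout at or below -70, meaning at least 70% loss of cells showing the perinucleolar compartment, a nuclear body marking cancer cells; inconclusive = readout between -30 and a set limit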;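 note: plate controls were DMSO wells for no effect and camptothecin positive control wells for full effect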
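Read-out is percentage of cells bearing a perinucleolar compartment, from automated 20x imaging of fixed, Hoechst-stained PC3M PTB-GFP cells. Cells were seeded 4 h, then exposed 16 h to compound (23 nl of library stock) in duplicate plates.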
IMPase Li cell – qHTS Assay for Identifying the Cell-Membrane Permeable IMPase Inhibitors: Potentiation with Lithium. CHO-M1 cells, IP1 TR-FRET (IP-One), carbachol + lithium. Potency, µM (top dose mostly 59.4 µM), for inactives: top-dose activity, negative = IMPase inhibition, hits mostly inhibitors. hit rate 0.35% among 210,000. AID 1457, 2008;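 note: IP1 builds up when IMPase is blocked and the TR-FRET signal falls; potency is the fitted concentration of half-maximal effect; plate controls were basal vehicle for no effect and high inhibitor control for full effect; nearly all actives have a fitted effect of over 50% in size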
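Test compounds were applied to CHO-M1 cells previously cultured for 16–30 h at 2000 per well. A small lithium amount accompanied them; after 30 min at 37C, IP1 was quantified by TR-FRET.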
HPGD block – qHTS Assay for Inhibitors of HPGD (15-Hydroxyprostaglandin Dehydrogenase) | 15-hydroxyprostaglandin dehydrogenase [NAD(+)] (Homo sapiens), P15428 | purified HPGD, NADH fluorescence kinetic, PGE2 substrate | Potency, µM, for inactives: top-dose activity change, negative = inhibition, usual class: inhibitors | hit rate 4.3% among 150,000; active = well fitted inhibition curve with a large enough effect, not every such curve was filed as active; inconclusive = small, poorly fitted or top-dose-only effect, or another doubt; inactive = no such curve, though single readings can be large or run the other way; note: potency is the fitted concentration of half-maximal effect
Target sequence (P15428 whole entry, looked up): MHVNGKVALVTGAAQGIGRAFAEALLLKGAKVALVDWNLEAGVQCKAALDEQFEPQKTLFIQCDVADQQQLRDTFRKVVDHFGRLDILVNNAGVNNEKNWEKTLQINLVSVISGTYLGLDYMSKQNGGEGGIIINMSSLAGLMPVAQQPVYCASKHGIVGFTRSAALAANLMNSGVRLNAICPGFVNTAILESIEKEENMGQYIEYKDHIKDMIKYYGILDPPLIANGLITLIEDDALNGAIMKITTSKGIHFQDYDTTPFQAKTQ
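NADH formation kinetics: reaction with 30 uM PGE2 and 1 mM NAD+ (final), 20 nM enzyme, Tris-HCl pH 8 with Tween 20, after 15 min compound preincubation at room temperature. Fluorescence change, last versus first of five reads.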
* marks the source's active call; other numbers are inactive results; ? = inconclusive; / = no result given; [ ] = dose if it differs, or a comment. Unless noted, calls come from the whole dose curve; as a rule, active = well fitted curve in the direction sought with a large enough effect; inconclusive = small, poorly fitted or top-dose-only effect, or another doubt; inactive = no such curve, though single readings can be large; an effect the other way counts as inactive or inconclusive. Unless noted, % is set by controls: 0 for no effect and ±100 for the full control effect.

SMILES	ALDH1A1 inh	IMPase cell inh	NPSR antag	PNC assembly inh	IMPase Li cell	HPGD block
COc1cccc(C2=NOC(C(=O)NCc3ccccn3)C2)c1 (stereo not drawn)	0.3%	7.0	-8.6%[46.1 µM]	42.6	-13.3%[38.3 µM]	8.1%
CCOC(=O)CCCc1c[nH]c2ccccc12	-7.8%	1.7	-11.5%[46.1 µM]	79.7	5.8%[38.3 µM]	-9.5%
COC(=O)C(CC(=O)c1ccc(Br)cc1)n1ccnc1 (stereo not drawn)	0.447µM*	10.8	-21.7%[46.1 µM]	-8.3	5.2%[38.3 µM]	2.51µM*
COc1ccc(N(C(=O)CCl)C(C)(C(=O)Nc2c(C)cccc2C)c2ccccn2)cc1 (stereo not drawn)	3.9%	-2.9	-3.4%[46.1 µM]	-5.4	5.5%	0.8%
N#CC1=C(N)SC(N)=C(C#N)C1c1ccc([N+](=O)[O-])cc1	10µM*	12.7	-1.1%	49.9	-0.9%	?
Cc1cc(NC(=O)Cn2nnc(-c3ccccc3N)n2)no1	6.7%	/	24.8%	-21.4	-6.4%	4.8%
CC1=C(C(=O)Nc2ccccc2)C(c2sccc2C)n2nnnc2N1 (stereo not drawn)	0.355µM*	-1.1	-3.4%[46.1 µM]	3.4	19.8%[38.3 µM]	-13.7%
Cc1ccc(CSc2sc(C(=O)c3ccccc3)c(N)c2C#N)cc1	?	-0.4	-28.1%[46.1 µM]	26.0	50.9%[38.3 µM]	?
O=C(COc1ccccc1C(=O)O)Nc1ccc(SC(F)F)cc1	4.8%	/	-11.0%	/	-7.2%	/
COC(=O)c1cc(NC(=O)CSc2nc(C)cc(=O)[nH]2)cc(C(=O)OC)c1	1.1%	4.5	-12.3%[46.1 µM]	34.9	14.0%[38.3 µM]	14.1µM*
O=C(NNC(=S)Nc1cccc(Cl)c1)c1ccccc1OC(F)F	25.1µM*	/	-4.1%	-9.7	3.2%	-12.0%
CCN(CCNS(=O)(=O)c1ccc2c(c1)oc(=O)n2C)c1ccccc1	-3.4%	0.1	-13.8%[46.1 µM]	?	-1.4%[38.3 µM]	-8.0%
Cc1ccc(NC(=S)Nc2cccc3cnccc23)cc1	12.6µM*	/	-1.6%	/	-1.7%	/
CN1CCN(C(=O)c2ccc(C3SCC(=O)N3Cc3ccco3)cc2)CC1 (stereo not drawn)	?	?	-0.6%[46.1 µM]	?	7.2%[38.3 µM]	12.6µM*
COC(=O)N1CCC2(CC1)CN(c1ccc(-c3ccccc3)cc1)C2	?	/	/	/	0.5%	-13.3%
CCOC(=O)N1CCC(N2C(=O)c3ccc(C(=O)NCc4ccco4)cc3C2=O)CC1	11.9µM*	4.8	-16.8%	-119.3*	20.1%	-12.5%
CCOc1ccccc1NC(=S)/C(=C(\[O-])c1ccc2c(c1)OCCO2)[n+]1ccc(CC)cc1	20µM*	-0.5	-8.8%[46.1 µM]	35.6	15.5%[38.3 µM]	?
Cc1cc2ncc(-c3ncc(C(F)(F)F)cc3Cl)cn2n1	7.0%	?	1.9%[46.1 µM]	-80.9*	-7.1%[38.3 µM]	-6.0%
CO[C@H]1C=CO[C@@]2(C)Oc3c(C)c(O)c4c(O)c(c(C=NN5CCN(C)CC5)c(O)c4c3C2=O)NC(=O)C(C)=CC=C[C@H](C)[C@H](O)[C@@H](C)[C@@H](O)[C@@H](C)[C@H](OC(C)=O)[C@@H]1C	?	/	-57.6%	-114.6*	40.1%	25.1µM*
O=C(Nc1ccccc1C(=O)N1CCOCC1)c1ccc(F)cc1	11.4%	6.2	-1.9%[46.1 µM]	1.0	-2.0%[38.3 µM]	1.7%
CN(CC(=O)Nc1ccc(F)c(F)c1F)C1CCCCC1	3.3%	-7.1	-19.2%[46.1 µM]	-16.9	18.6%[38.3 µM]	-5.8%
COc1ccc(NS(=O)(=O)c2ccc(SC)cc2)cc1	0.159µM*	-4.5	-9.0%[46.1 µM]	24.7	14.7%[38.3 µM]	-19.4%
Cc1ccc(CN(C)C(=O)c2cc(COc3ccc(F)cc3Cl)on2)o1	7.08µM*	/	17.5%	/	18.8%	/
Cc1ccc(Cn2ccc(NC(=O)c3cc(-c4ccccc4)on3)n2)cc1	-9.0%	12.4	-18.2%[46.1 µM]	11.4	16.6%[38.3 µM]	-1.9%
O=C(NCc1ccco1)c1ccc(CNc2c(N3CCCCC3)c(=O)c2=O)cc1	8.5%	/	6.3%	34.5	8.0%	14.1µM*
Cc1nnc(N2C(=O)C(O)=C(C(=O)c3ccco3)C2c2ccc(C(C)(C)C)cc2)s1 (stereo not drawn)	0.4%	-8.5	-40.9%	-108.6*	?	-5.5%
Cc1cccc(/C(N)=N/OC(=O)c2ccc(Cl)cc2Cl)c1	8.6%	/	-1.2%	-2.2	0.1%	15.8µM*
CC1CCN(C(=O)CSc2nc3ccccc3[nH]2)CC1	?	-0.2	4.5%[46.1 µM]	-26.5	-4.7%[38.3 µM]	-22.8%
